# In the library only some 4.4% were active in any assay of this set; here they are far more common.
# D1 antagonist – blocks dopamine activation of the human D1 receptor; P21728; HEK293 TREx D1 cells, calcium flux, dopamine EC80; active compounds read low; activity change, negative = inhibition, % at 10 µM; hit rate 3.2% among 360,000; in the data active = activity change below about -30%
#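 HEK293 T-REx cells expressing inducible, force-coupled D1 receptor; no-wash Ca dye, 30–90 min RT. Cmpd → 180 s read at 1 Hz → EC80 DA → 180 s read.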
# D1 potentiator – human D1 dopamine receptor positive modulation. hit rate 0.036% among 360,000. HEK293 TREx D1 cells, calcium flux, dopamine EC20 potentiation. P21728. AID 504651. potentiation, % at 10 µM; in the data active = potentiation above about 30%
# TRHR ag – activates the human TRH receptor | P34981 | TRHR cells, calcium flux fluo-8, FDSS agonist mode | activation, % at 2 µM | hit rate 0.18% among 360,000 | AID 493084
# Target sequence (P34981 whole entry, looked up): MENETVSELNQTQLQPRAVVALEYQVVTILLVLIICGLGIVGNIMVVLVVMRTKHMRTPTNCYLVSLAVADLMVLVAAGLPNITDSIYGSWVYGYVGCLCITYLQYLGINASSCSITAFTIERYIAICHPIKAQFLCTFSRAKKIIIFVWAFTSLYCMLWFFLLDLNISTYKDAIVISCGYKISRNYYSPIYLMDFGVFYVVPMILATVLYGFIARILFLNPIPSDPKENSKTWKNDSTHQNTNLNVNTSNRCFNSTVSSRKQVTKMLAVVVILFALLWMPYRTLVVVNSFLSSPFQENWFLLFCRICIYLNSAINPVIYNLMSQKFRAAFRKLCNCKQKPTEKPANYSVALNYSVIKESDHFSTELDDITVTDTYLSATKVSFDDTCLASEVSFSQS
#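 Agonist-mode FDSS calcium read (Ex 480/Em 530, 1 s cycles) in 1536-well TRHR cells with fluo-8 dye, after 10-cycle baseline and 23 nL compound addition; TRH at EC20 (10 nM final) added afterwards for the enhancer phase.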
# D1 ag – human D1 receptor agonism | HEK293 T-REx D1 cells, calcium flux, agonist mode | activation, % at 2 µM | hit rate 1% among 360,000 | P21728
#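 Tetracycline-induced HEK293 TREx D1 cells, force-coupled to calcium signalling, were dye-loaded with a no-wash calcium kit. Compound was pin-added after a 10 s baseline. Fluorescence was read kinetically at 1 cycle/s for 180 s, with calcium rises flagged as agonism.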
# TRHR PAM – TRH receptor (human) allosteric enhancement. enhancement, % at 2 µM. TRHR cells, fluo-8 calcium fluorescence, EC20 TRH enhancement. P34981. hit rate 0.66% among 360,000; in the data active = enhancement above about 30%
#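 TRHR-expressing cells loaded with fluo-8 calcium dye were read kinetically (ex 480/em 530) during compound addition, then stimulated with an EC20 of TRH (10 nM final). Enhancement of the Gq-mediated intracellular calcium response was scored.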
# USP1-UAF1 inh – blocks the human USP1/UAF1 deubiquitinase complex; O94782; recombinant USP1/UAF1, Ub-Rhodamine cleavage fluorescence; Potency, µM (series often up to 57.1 µM), most hits filed as inhibitors; hit rate 0.23% among 390,000; active = well fitted inhibition curve with a large enough effect; inconclusive = small, poorly fitted or top-dose-only effect; inactive = no such curve, though single readings can be large or run the other way; also: nearly all actives have a fitted effect of over 60% in size
#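 1 nM enzyme complex + cpd, 15 min RT; start with Ub-Rho 150nM final; kinetic fluorescence ex 480/em 540, 6 reads q60 s. Buffer 50mM HEPES pH 7.8, 0.5mM EDTA, 0.1 mg/ml BSA, 1mM TCEP, 0.01% Tween-20.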
# Hits are given with their value; . = inactive; ? = inconclusive; / = no result given; ! = not active in a repeat. Rule as the data show it, unless noted: active = activation above about 30%; inactive = the rest.
SMILES,D1 antagonist,D1 potentiator,TRHR ag,D1 ag,TRHR PAM,USP1-UAF1 inh
Cc1ccc(C)c(Cn2c(-c3cccs3)nc3ccccc32)c1,.,.,.,.,.,.
Cc1ccc(C(OCC(O)CNC(C)c2ccccc2)c2ccccc2)cc1 (configuration not stated),-38,.,.,.,.,.
Cc1ccn2c(CN3CCOCC3)c(-c3ccccc3)nc2c1,-32.4,.,.,.,.,.
Cc1cc(C)c(NC(=O)Cn2c([N+](=O)[O-])cnc2C)c(C)c1,-45.5,.,.,.,.,.
c1ccc(Cc2nnc3sc(Nc4ccccc4)nn23)cc1,-45,.,.,.,.,.
CN(CC(=O)Nc1ccc(Cl)cc1)C(=O)c1ccc(N2CCCC2=O)cc1,-39.2,.,.,.,.,.
CCCCNC(=O)c1onc(CSc2ccccn2)c1C(=O)NCCCC,/,/,/,/,/,.
COc1ccccc1Oc1cn[nH]c1-c1ccc(O)cc1O,-32,.,.,.,.,.
Cc1ccc(Oc2nnc(-c3cccs3)c3ccccc23)cc1C,-32,.,.,.,.,.
COc1ccccc1Nc1c2c(nc3ccc(NC(=O)c4ccc(OC)c(OC)c4)cc13)CCCC2,.,.,.,.,.,.
CSc1ccc(CCNC(=O)CCCn2nc(C)c3sc4ccccc4c3c2=O)cc1,-69,.,.,.,.,.
O=S(=O)(c1ccc(C(F)(F)F)cc1)N1CCN(S(=O)(=O)c2ccc3c(c2)OCCO3)CC1,.,.,.,.,.,/
Cc1cc(NC(=O)/C=C/c2ccc(F)cc2)n(-c2nc3ccccc3[nH]2)n1,-36,.,.,.,.,.
COc1ccccc1-c1ccc(Nc2cccc(C(F)(F)F)c2)nn1,.,.,.,.,.,.
S=C(NCc1ccc(Cl)cc1)Nc1ccc(Cl)cc1Cl,.,.,.,.,.,.
COC(=O)c1cc(Nc2cc(C)c3c(O)cccc3n2)cc(C(=O)OC)c1,.,.,.,.,.,.
Cc1cc(NC(=O)c2ccc(NC(=O)CCS(=O)(=O)c3cccs3)cc2)ccc1Br,-38,.,.,.,.,.
Cc1cc2ccccc2n1CCNC(=O)c1ccc(S(=O)(=O)N2CCCCC2)cc1,.,.,.,60.8,.,.
CCOC(=O)c1c(NC(=O)COc2cccc(C(F)(F)F)c2)sc2c1CCCCC2,.,.,.,.,.,.
CCOC(=O)c1c(-c2ccccc2)c2cc(OC)ccc2n1CCCN(C)C,.,.,.,30.6,.,.
Cc1ccc(C)c(NC(=O)[C@@H]2CCCN2S(=O)(=O)c2ccccc2F)c1,.,.,.,.,.,.
CCN(C(=O)CSc1nc(C)nc2sc(C)c(C)c12)C1CCS(=O)(=O)C1 (configuration not stated),-32.8,.,.,.,.,.
COc1ccc(/C=N/NC(=O)c2nc(-c3ccccc3)n(-c3ccccc3)n2)c(O)c1,-61,.,.,.,.,.
Cc1cc(C)cc(Nc2cc(C(=O)NCCCN(C)C3CCCCC3)c3ccccc3n2)c1,.,.,.,44,.,.
C/C(=N\NC(=O)CCCNc1ccc(C)cc1)c1ccccn1,.,.,.,.,32.1,.
SMILES,D1 antagonist,D1 potentiator,TRHR ag,D1 ag,TRHR PAM,USP1-UAF1 inh
O=S(=O)(Nc1ccc(Br)cc1)c1cccc(NC(=S)NCCN2CCOCC2)c1,.,.,.,52,.,.
O=C(COC(=O)/C=C/c1ccc(C(F)(F)F)cc1)NC1CCCC1,-49.1,.,.,.,.,.
CCCCC1CC(CSc2ncn[nH]2)OC1=O (configuration not stated),-36.4,.,.,.,.,.
Cc1oc(-c2ccc(Cl)cc2)nc1Cn1c(=O)cc(-c2ccccc2)c2c(C)nn(C)c21,.,.,.,.,.,.
Cc1cc(C)c2oc(C(=O)Nc3nc4ccc(Cl)cc4s3)cc(=O)c2c1,.,.,.,.,.,.
Cc1ccccc1CNC(=O)CN1CCSc2ccccc21,-31,.,.,.,.,.
C/C(=C\c1ccccc1)CN1CCN(c2ccccc2)CC1,-38,.,.,.,.,.
CCOC(=O)c1cc2c(=O)n3ccccc3nc2n(CC2CCCO2)c1=NC(=O)c1ccc(F)cc1 (configuration not stated),.,.,.,.,.,.
CC(=O)C1=C(O)C(=O)N(Cc2cccnc2)C1c1ccc(C(C)C)cc1 (configuration not stated),.,.,.,.,.,.
CCOC(=O)c1cc(S(=O)(=O)N2CCN(c3ccc(C(C)=O)cc3)CC2)[nH]n1,.,.,.,.,.,.
CCc1ccc(NC(=O)c2nn(-c3ccc(OC)cc3)c(=O)c3c2c2ccccc2n3C)cc1,.,.,.,.,.,.
CC1CCCN(CC(O)COCC2COc3ccccc3O2)C1 (configuration not stated),.,.,.,.,.,.
CCN(C(=O)CCS(=O)(=O)c1cc2c(cc1C)NC(=O)CO2)c1cccc(C)c1,.,.,.,.,.,.
O=C(Cn1cc(S(=O)(=O)Cc2ccc(F)cc2)c2ccccc21)NCc1ccccc1Cl,.,.,.,35.7,.,.
Cc1cc(=O)n2nc(N3CCCC(C(=O)NCCc4ccccc4)C3)sc2n1 (configuration not stated),.,.,.,.,.,.
O=C(COc1ccc(Br)cc1CNC1CCCC1)Nc1ccccc1,.,.,.,34,.,.
Cc1cc(NC(=O)CSc2nc3ccccc3n2CC(=O)N2CC(C)CC(C)C2)no1 (configuration not stated),-41,.,.,.,.,.
CC1CCN(c2cc3c(cc2F)c(=O)c(S(=O)(=O)c2cccc(Cl)c2)cn3Cc2ccccc2)CC1,.,.,.,.,.,?
COCC(=O)N(Cc1cc2cc(C)ccc2[nH]c1=O)c1ccc(C)c(C)c1,.,.,.,.,31,.
CN1CCN(/N=C/c2nc(-c3ccccc3)n3ccccc23)CC1,.,.,.,.,.,.
O=C(NCC1CCCO1)c1ccc(NC(=O)c2cc(F)c(F)cc2Cl)cc1 (configuration not stated),.,.,.,.,33,.
O=c1oc2ccccc2c(NCc2ccccc2F)c1[N+](=O)[O-],.,.,.,.,.,.
O=C(/C=C/c1ccccc1)C1=C(O)C(=O)N(CCO)C1c1ccc2c(c1)OCO2 (configuration not stated),.,.,.,.,36,.
CCc1ccc(/C=C2/SC(=S)N(CCC(=O)Nc3ccc(C(=O)O)cc3)C2=O)cc1,.,.,.,.,.,/
Cc1oc(-c2cccc(Cl)c2)nc1CN1CCC(C(=O)N2CCN(c3ccccn3)CC2)CC1,/,/,/,/,/,.
C=CCSc1nnc(-c2cnn(-c3ccccc3)c2-n2cccc2)n1C,.,.,.,.,.,.
CCc1cc2c(cc3c(=O)n(CC(=O)N4CCCCC4)ncn32)s1,.,.,.,.,.,.
CCNCc1cc(OCC)c(OCC(=O)NCCc2ccccc2)cc1Cl,-39.9,.,.,32.8,.,.
Cc1ccc(NC(=O)CCn2c(=O)c3cccn3c3ccccc32)cc1C,-37!,.,.,.,.,.
Clc1ccc(-c2nnnn2-c2ccc(Cl)cc2)cc1,.,.,.,.,.,.

# From PubChem BioAssay
